Compounds without any hit were thinned out: in the full panel of roughly 83,000, 20% have a hit.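 The test compound was applied at a single concentration to cells in 96-well plates for 48 hours, and percent growth was recorded.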 A number with no mark means an inactive call. The source made the active and inactive calls. Rule for the calls: active = growth percent below 10; inactive = the rest.
tested on: SNB-19 CNS; assay: NCI-60 one-dose screen, 48 h (100 = growth as untreated, 0 = no growth, -100 = all killed); conditions: 10 µM unless noted

Q: Which growth does the source give for CC(C)c1ccc(NC(=O)Nc2ccc(NC(=O)c3ccccc3N)cc2)cc1 here?
A: The growth was 55.5%.

Q: Which growth does the source give for O=C(/C=C/c1cccc(Cl)c1)c1cccc(OCCCCOc2cccc(C(=O)/C=C/c3cccc(Cl)c3)c2)c1 here?
A: Its growth is 91%.

Q: For CC(C)c1ccc(C(=O)Nc2sc3cc(O)ccc3c2C#N)cc1, which growth is on record?
A: The growth was 36%.

Q: With COC(=O)/C(CCC=C(C)C)=C1\[C@@H](OC(C)=O)C[C@@]2(C)[C@H]1CC(=O)[C@H]1[C@@]3(C)CCC(N4CCCC4)[C@@H](C)[C@@H]3CC[C@@]12C (stereo not given in full) as the molecule, how does the growth read?
A: Its growth is 107%.

Q: For C/C(=C(\c1ccc(OCCN2CCCCCC2)cc1)c1ccc(OC(=O)Cc2ccccc2)cc1)c1ccc(Cl)cc1, which growth is on record?
A: Its growth is 63.1%.

Q: Which growth does the source give for O=C(Cn1nnc2ccccc21)N/N=C/c1ccccc1F here?
A: The growth was 103%.

Q: With CCN(CC)CCOc1nc2c3ccc(Cl)cc3nn2c2ccccc12 as the molecule, how does the growth read?
A: Its growth is 24.2%.

Q: How did the growth turn out when COc1ccc(NC(=O)c2ccc(C(=O)Nc3ccc(OC)cc3OC)cc2)c(OC)c1 was run?
A: The growth was 50.9%.

Q: How did the growth turn out when NC(=O)OCCn1cc(-c2nc(-c3c[nH]c4ncccc34)cs2)c2ccccc21 was run?
A: The growth was 42.2%.

Q: For CCOC(=O)c1c(-c2ccc(Cl)cc2)c(C#N)c2c(C#N)c(N)nn2c1N, which growth is on record?
A: Its growth is 74.7%.

Q: How did the growth turn out when CCOC(=O)c1c(C)nc2ccccc2c1/C=C/c1ccc(OC)cc1 was run?
A: Its growth is 75.9%.

Q: O=C(/C=C/C12c3ccccc3C(c3ccccc31)C1C(=O)NC(=O)C12)c1ccccn1 (stereo not given) was tested. Which growth did it give?
A: The growth was 1.14% (active).

Q: With Cn1c(/C=C/[N+](=O)[O-])cc2ccccc21 as the molecule, how does the growth read?
A: Its growth is 57.7%.

Q: How did the growth turn out when COc1ccc(C2=Nc3c/c(=C\c4c(O)[nH]c5cc(Cl)ccc45)ccc3=N2)cc1 was run?
A: The growth was 95.1%.

Q: How did the growth turn out when O=C1/C(=C/c2ccc(C(F)(F)F)cc2)COc2ccc(O)c(O)c21 was run?
A: The growth was 27.1%.

Q: Which growth does the source give for O=C(O)c1cccc(N/C=C/C(=O)c2cc3cc(Br)ccc3oc2=O)c1 here?
A: The growth was 94%.

Q: How did the growth turn out when COc1cc(-c2nc(SCCC(C)C)nc(N3CCOCC3)c2C#N)cc(OC)c1OC was run?
A: The growth was 65.8%.

Q: How did the growth turn out when C/C(C=O)=C\c1ccc2c(c1)OCO2 was run?
A: Its growth is 111%.

Q: Which growth does the source give for COc1cc(C(=O)c2c(-c3ccccc3)oc3c(OC)cccc23)cc(OC)c1O here?
A: Its growth is 25.8%.

Q: How did the growth turn out when Cc1c2cnccc2c(C)c2c1c1cc(C3OCCCO3)ccc1n2C was run?
A: Its growth is -3.48% (active).

Q: How did the growth turn out when Cc1cc2oc(=O)cc(CP(=O)(O)O)c2cc1O was run?
A: Its growth is 93.6%.

Q: Cc1cc2nc3c4ccccc4n(CCN(C)C)c3nc2cc1C was tested. Which growth did it give?
A: The growth was 26%.

Q: Which growth does the source give for COc1cc2c(cc1O)[C@@]1(C)[C@H](c3ccccc3Br)OC(=O)N1CC2 here?
A: The growth was 95.2%.

Q: For C[Se]C(=O)CC1=C2C=C(F)C=CC2/C(=C\c2ccc(S(C)=O)cc2)C1C (stereo not given), which growth is on record?
A: Its growth is -22.7% (active).

Q: CCCCCCNc1nc(NCCCCCC)c2[nH]c(NCCCCCC)nc2n1 was tested. Which growth did it give?
A: The growth was 89.8%.

Q: Which growth does the source give for CCN(CC)CCN(CCN(CC)CC)c1ccccc1 here?
A: The growth was 87.3%.

Q: How did the growth turn out when O=C(CSc1nc2ccc([N+](=O)[O-])cc2[nH]1)Nc1ccc(Br)cc1 was run?
A: The growth was 65.6%.

Q: COc1ccc(/C(C)=C(\c2ccc(Cl)cc2)c2ccc(OCCN3CCCC3)cc2)cc1 was tested. Which growth did it give?
A: Its growth is 52.1%.

Q: COc1cc2c(c(OC)c1OC)C(=O)N[C@@H]1[C@@H](O)[C@@H](O)[C@H](O)C[C@@H]21 was tested. Which growth did it give?
A: Its growth is 99%.

Q: With O=C1NC(=O)c2c1c1c3ccccc3[nH]c1c1oc3cc(Br)ccc3c21 as the molecule, how does the growth read?
A: The growth was 72.8%.

Q: With CC(C)CCSc1nc(Nc2ccccc2)c(C#N)c(-c2ccccc2)n1 as the molecule, how does the growth read?
A: Its growth is 19.3%.

Q: Which growth does the source give for O=C(/C=C/c1ccccc1)Nc1ncc(Cc2ccccc2)s1 here?
A: The growth was 42.6%.

Q: How did the growth turn out when C#CCn1cnc2c(Nc3cccc(NC(=O)CCl)c3)ncnc21 was run?
A: The growth was 58.7%.

Q: For C/C(=N\Nc1nc(C)cs1)c1cc2ccccc2o1, which growth is on record?
A: Its growth is 96.4%.

Q: How did the growth turn out when CC(=O)N(Cc1ccccc1)c1nc2ccc(O)c(CN(C)C)c2s1 was run?
A: The growth was 100%.

Q: Which growth does the source give for Nc1c(C(=O)Nc2ccccn2)sc2nc3c(cc12)C(O)CCC3 (stereo not given) here?
A: Its growth is 20.9%.

Q: For N#C/C(=C\c1ccc(Br)cc1)c1cc2ccccc2[nH]1, which growth is on record?
A: Its growth is 94.5%.

Q: With COc1ccc(-c2ccc(-c3ccc(C(=N)N)cn3)s2)cc1 as the molecule, how does the growth read?
A: The growth was 88.6%.

Q: C=CCn1c(SCC(=O)Nc2ccc(C(=O)/C=C/c3ccc(OC)cc3)cc2)nnc1-c1ccccc1 was tested. Which growth did it give?
A: The growth was 83.9%.

Q: With Fc1ccc(COc2ccc(Nc3ncnc4sc5c(c34)CCCC5)cc2)cc1 as the molecule, how does the growth read?
A: The growth was 100%.

Source: PubChem BioAssay (NCI)
